# Test results as given in ChEMBL document CHEMBL3988442, “University of Dundee, Small-Polar-MMV Screening Library” (2021).
# The campaign covered roughly 69,000 compounds. About 1,000 (1.4%) showed an effect of 50% or more. The entries come from a sample that favours strong results as a whole.
# System: Leishmania donovani
# Experiment: Leishmania intramacrophage assay
# Format: functional, organism-based
# Set-up: scale not given: in the data most compounds retested in dose-response had high values
smiles,measurement,setting,value
CN1CCN(CC2(O)CCCN(S(=O)(=O)c3cn[nH]c3)CC2)CC1 (stereo unspecified),Percent Effect,"30.3 µM, […]",4.995%
Cc1ccc(CN2CCN(Cc3nccn3C)[C@H]3CS(=O)(=O)C[C@H]32)o1,Percent Effect,"30.3 µM, […]",16.96%
CCn1cc(N2Cc3nc(N4CCOCC4)ncc3C2=O)cn1,Percent Effect,"30 µM, 30.03 µM",-6.754%
CC(C)n1cc(N2Cc3nc(N4CCOCC4)ncc3C2=O)cn1,Percent Effect,"30.3 µM, […]",32.93%
Cn1cc(N2Cc3nc(N4CCOCC4)ncc3C2=O)cn1,Percent Effect,"30.3 µM, […]",59.37%
CN(C)Cc1ccc(C(N)=O)cc1NC(=O)c1cccc(C#N)c1,Percent Effect,"30.3 µM, […]",0.5381%
CC(=O)N1CCC(Cc2cccc(-c3ccnn3C)n2)CC1,Percent Effect,"30.3 µM, […]",7.143%
CN(CCNC(=O)Nc1ccn(C)n1)Cc1ccc(F)cc1,Percent Effect,"30.3 µM, […]",-20.54%
CN(CCNC(=O)Nc1nccs1)Cc1ccc(F)cc1,Percent Effect,"30.3 µM, […]",53.32%
CN(CCNC(=O)Nc1cnn(C)c1)Cc1ccc(F)cc1,Percent Effect,"30.3 µM, […]",-44.73%
CCSCc1cccc(NC2CCN(C)C2=O)c1 (stereo unspecified),Percent Effect,"30.3 µM, […]",-1.156%
COCCCN(C)c1cc(C(F)(F)F)nc(-c2cccnc2)n1,Percent Effect,"30.3 µM, […]",1.301%
Cl.c1ccc(-c2ccc(C3CNCCO3)nc2)cc1 (stereo unspecified),Percent Effect,"30 µM, 30.03 µM",21.61%
CCNC(=O)N(Cc1ccoc1)C1CCCCC1,Percent Effect,"30.3 µM, […]",-8.85%
COc1cc(CSc2nnc(N)n2C2CC2)ccc1SC,Percent Effect,"30.3 µM, […]",3.668%
CC(C)(C)c1ncc(C(=O)N2CCC(N3CCSCC3)CC2)c(O)n1,Percent Effect,"30.3 µM, […]",-1.593%
NC(=O)C(CNC(=O)Cc1ccsc1)Cc1ccc(F)cc1 (stereo unspecified),Percent Effect,"30.3 µM, […]",32.76%
Cc1ccc(CC(=O)NCC(Cc2ccc(F)cc2)C(N)=O)cn1 (stereo unspecified),Percent Effect,"30.3 µM, […]",53.64%
NC(=O)C(CNC(=O)Cc1ccc(F)cc1)Cc1ccc(F)cc1 (stereo unspecified),Percent Effect,"30 µM, 30.03 µM",16.98%
CSc1ncnc(NCc2cccs2)c1C#N,Percent Effect,"30.3 µM, […]",10.2%
COCCCN1Cc2cccc(NC(=O)c3ccccc3C)c2C1,Percent Effect,"30.3 µM, […]",-0.887%
O=C(NCc1ccco1)[C@H]1CC[C@@H]2[C@@H](CCN2Cc2nccs2)O1.O=C(O)C(F)(F)F,Percent Effect,"30.3 µM, […]",-4.08%
COCC[C@]1(O)CCN(Cc2nc(C(C)C)cs2)C[C@H]1C,Percent Effect,"30.3 µM, […]",-0.9404%
COCCN(Cc1ccccn1)Cc1sccc1C,Percent Effect,"30.3 µM, […]",0.646%
COCCn1ccnc1CN(Cc1ccccn1)Cc1sccc1C,Percent Effect,"30.3 µM, […]",60.02%
COCCN(Cc1sccc1C)Cc1nccn1CCOC,Percent Effect,"30.3 µM, […]",16.06%
CN(CC(=O)Nc1cnn(-c2ccccc2S(C)(=O)=O)c1)C1CC1,Percent Effect,"30.3 µM, […]",52.47%
CC(C)(C)CC(=O)Nc1cnn(-c2ccccc2S(C)(=O)=O)c1,Percent Effect,"30.3 µM, […]",13.51%
CS(=O)(=O)c1ccccc1-n1cc(NC(=O)CC2C=CCC2)cn1 (stereo unspecified),Percent Effect,"30.3 µM, […]",4.466%
CC(C)c1cc(=O)[nH]c(-c2ccccc2CN2CCCCCC2)n1,Percent Effect,"30.3 µM, […]",1.494%
CCc1nc2c(c(C)c(C)n2Cc2cccnc2)c(N)c1C,Percent Effect,"30.3 µM, […]",13.69%
Cc1c(C)n(Cc2ccccn2)c2nc3c(c(N)c12)CCCC3,Percent Effect,"30 µM, 30.03 µM",-5.276%
Cc1c(C)n(Cc2ccncc2)c2nc3c(c(N)c12)CCCC3,Percent Effect,"30.3 µM, […]",9.739%
CCCc1nc2c(c(C)c(C)n2Cc2cccnc2)c(N)c1CC,Percent Effect,"30.3 µM, […]",64.41%
CCCc1nc2c(c(C)c(C)n2Cc2ccccn2)c(N)c1CC,Percent Effect,"30.3 µM, […]",98.46%
CCCc1nc2c(c(C)c(C)n2Cc2ccncc2)c(N)c1CC,Percent Effect,"30.3 µM, […]",13.89%
O=C(Cc1ccon1)N1CCN(c2ccc(F)cc2Cl)CC1,Percent Effect,"30.3 µM, […]",4.988%
CNC(=O)c1cnn2c(C3CCCN3C)ccnc12 (stereo unspecified),Percent Effect,"30.3 µM, […]",-0.3512%
CCN1CCC2(CCN(c3ncccn3)CC2)C1=O.O=C(O)C(F)(F)F,Percent Effect,"30.3 µM, […]",-8.891%
Cc1cc(C(=O)NCC(C)C)nn1C,Percent Effect,"30.3 µM, […]",3.079%
Cc1ccc(F)c(OC2CCCN(c3cnn(C)c3)C2=O)c1 (stereo unspecified),Percent Effect,"30.3 µM, […]",1.572%
CN(Cc1nccn1C)S(=O)(=O)Cc1cccc(C#N)c1,Percent Effect,"30.3 µM, […]",3.121%
Cc1c[nH]c(C2CCCN(Cc3ccccc3C(=O)O)C2)n1.O=CO (stereo unspecified),Percent Effect,"30.3 µM, […]",-7.994%
CC(=O)N1CCCN(C(=O)NCCNc2cnccn2)CC1,Percent Effect,30 µM,10.17%
Cc1cccc(CN2C[C@@H]3OCCN(c4ccnc(N(C)C)n4)[C@@H]3C2)c1.O=C(O)C(F)(F)F,Percent Effect,"30.3 µM, […]",-2.723%
CN(C)c1nccc(N2CCO[C@H]3CN(Cc4nccn4C)C[C@H]32)n1.O=C(O)C(F)(F)F,Percent Effect,"30.3 µM, […]",22.89%
CCc1ccc(CN2C[C@@H]3OCCN(c4ccnc(N(C)C)n4)[C@@H]3C2)o1.O=C(O)C(F)(F)F,Percent Effect,"30 µM, 30.03 µM",55.16%
CCc1cc(CNC(=O)C2CCCN(C(=O)NCC(C)C)C2)[nH]n1 (stereo unspecified),Percent Effect,"30.3 µM, […]",-11.81%
Cn1nc2c(cc1=O)CN(Cc1coc(-c3ccccc3)n1)CC2,Percent Effect,"30.3 µM, […]",18.82%
CCn1nc2c(cc1=O)CN(Cc1coc(-c3ccccc3)n1)CC2,Percent Effect,"30.3 µM, […]",51.53%
Cc1ccc(-c2nc(CN3CCc4nn(C)c(=O)cc4C3)co2)cc1,Percent Effect,"30 µM, 30.03 µM",21.01%
